MazF activator: increases E. coli MazEF RNase cleavage of RNA; P0AE70; FAM/BHQ RNA-DNA oligo cleavage fluorescence, 5 h; activation, % at 20 µM; actives 0.32% (n = 350,000); AID 504720; in the data active = activation above about 50%
Target sequence (P0AE70 whole entry, looked up): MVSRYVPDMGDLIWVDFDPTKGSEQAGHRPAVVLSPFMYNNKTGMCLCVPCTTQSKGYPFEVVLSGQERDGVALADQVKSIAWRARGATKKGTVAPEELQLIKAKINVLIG
Mtb betalactam: beta-lactam sensitization of Mtb H37Rv; inhibition, % at 25 µM; AID 434955; M. tuberculosis H37Rv growth with meropenem, percent inhibition; actives 0.27% (n = 330,000); call rule not given here;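 note: growth measured after seven days incubation then overnight dye step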
FBA Mtb inh: inhibitors of M. tuberculosis fructose-bisphosphate aldolase | P9WQA3 | purified M. tuberculosis FBA, fluorescence read-out | inhibition, % at 1 µM | actives 2.3% (n = 360,000) | AID 588726
Target sequence (P9WQA3 whole entry, looked up): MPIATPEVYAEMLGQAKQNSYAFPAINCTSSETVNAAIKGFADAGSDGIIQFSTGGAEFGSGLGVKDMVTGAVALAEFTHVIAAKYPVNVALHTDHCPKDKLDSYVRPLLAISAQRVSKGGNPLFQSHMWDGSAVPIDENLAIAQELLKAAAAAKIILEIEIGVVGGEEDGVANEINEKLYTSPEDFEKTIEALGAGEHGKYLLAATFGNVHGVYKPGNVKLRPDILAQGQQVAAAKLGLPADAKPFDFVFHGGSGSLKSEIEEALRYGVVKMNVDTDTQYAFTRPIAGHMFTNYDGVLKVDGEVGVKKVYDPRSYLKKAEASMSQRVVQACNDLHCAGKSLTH
GDH-TPI counter-1: GDH-TPI coupled enzyme inhibition counter-screen | actives 1.2% (n = 360,000) | AID 588335 | GDH-TPI coupled enzyme counterscreen, NADH absorbance | inhibition, % at 4.8 µM; in the data active = inhibition above about 30%
CCHFV vOTU inh: CCHFV vOTU protease inhibition; Pep-AMC fluorescence; inhibition, % at 11.5 µM; actives 0.55% (n = 370,000); in the data active = inhibition above about 30%
Mtb FBA confirm: Mtb FBA inhibition, confirmed; shares compounds with FBA Mtb inh; AID 651616; inhibition, % at 1 µM; purified M. tuberculosis FBA, fluorescence read-out; actives 78% (n = 5,600)
GDH-TPI counter-2: GDH-TPI inhibition counter-screen for FBA inhibitors; shares compounds with FBA Mtb inh; GDH-TPI coupled enzyme counterscreen, fluorescence; inhibition, % at 1 µM; actives 81% (n = 5,600); in the data active = inhibition above about 10%
Numbers stand for hits; . = inactive; ? = inconclusive; / = no result given; + = active, no number. In the library only some 4% were active in any assay of this set; here they are far more common. Cut-off read from the data, not from the text of the source, unless noted: active = inhibition above about 27%; inactive = the rest.

SMILES	MazF activator	Mtb betalactam	FBA Mtb inh	GDH-TPI counter-1	CCHFV vOTU inh	Mtb FBA confirm	GDH-TPI counter-2
CCOc1ccc(C=Nn2c(-c3cccc(OC(C)C)c3)n[nH]c2=S)cc1	/	/	/	/	.	/	/
COc1ccc(-c2c(C#N)c(N)nc3c2CCC3)cc1	.	.	53	.	.	136	93
COC(=O)c1ccccc1NC(=O)c1cnc2sccn2c1=O	.	.	.	.	.	/	/
CC(NC(=O)COC(=O)COc1cccc2c1OC(C)(C)C2)c1ccccc1 (stereo not given)	.	.	.	.	.	/	/
Nc1[nH]c(C(=O)c2ccccc2)c(-c2ccc(Cl)cc2)c1C(=O)c1c[nH]c2cc(F)ccc12	/	/	/	/	.	/	/
Cc1ccnc(SCc2cn3c(C)cc(C)nc3n2)n1	.	.	100	.	.	46	48
N#Cc1ccccc1COC(=O)c1cccnc1N	.	.	46	.	.	153	96
Cc1cc2c(=O)cc(-c3ccccc3)oc2c(C(=O)O)c1C	/	/	38.7	/	.	55.9	47.6
CC(=O)Oc1cccc(-c2nc3ccccc3c(=O)o2)c1	.	.	.	.	.	/	/
O=S(=O)(c1ccc(F)cc1)N1CN2CCN(C2)C1	.	.	30.1	.	.	.	.
Cc1cccc(-c2nc(C#N)c(N3CCCCC3)o2)c1	.	.	37.8	.	.	35.5	32.6
COC(=O)[C@H](CC(C)C)N1Cc2nnn(Cc3ccccc3)c2-c2ccccc2S1(=O)=O	/	/	/	/	.	/	/
COC(=O)[C@H](CC(C)C)N(CCc1cn(Cc2ccccc2)nn1)S(=O)(=O)c1ccccc1Br	/	/	/	/	.	/	/
CCN(CC)c1ccc2cc(-c3nc4ccccc4n3C)c(=O)oc2c1	.	?	40.3	.	.	.	.
COc1cc(CNC2CCCC2)c(Br)cc1OC1CCCC1	.	.	.	.	.	/	/
COc1ccc(/C=C/c2c(-c3ccc(OC)cc3)sc3ccc(N4CCOCC4)cc23)cc1	.	.	.	.	/	/	/
O=C(Nc1ccc(-c2nc3ccccc3o2)cc1)C1CCCO1 (stereo not given)	.	.	34.3	.	.	.	.
CC(=O)c1ccc(S(=O)(=O)N(C)CCCC(=O)NCc2ccc3c(c2)OCO3)cc1	.	/	83.9	.	.	144.1	95.9
COCc1cc(C)nc(NC2CC(C)(C)NC(C)(C)C2)c1C#N	.	.	62	.	.	83	78
Nc1nnc(CC(=O)N/N=C/c2ccc(-c3ccc(F)cc3)o2)s1	.	.	.	.	.	/	/
CCOC(=O)c1c(NC(=O)Cn2nnc(-c3ccccc3Cl)n2)sc(C)c1C	.	.	110	.	.	.	.
CC(C)N1Cc2nnn(Cc3ccccc3)c2-c2ccccc2S1(=O)=O	/	/	/	/	.	/	/
COCc1cc(=O)n2[nH]cc(-c3ccsc3)c2n1	.	.	55	.	.	94	84
CCCN1C(=O)c2n[nH]c(C)c2C1c1ccc2c(c1)OCO2 (stereo not given)	/	/	/	/	.	/	/
COCc1cc(C)nc(N)c1C#N	.	.	29	.	.	+	+
SMILES	MazF activator	Mtb betalactam	FBA Mtb inh	GDH-TPI counter-1	CCHFV vOTU inh	Mtb FBA confirm	GDH-TPI counter-2
O=C(CCS(=O)(=O)c1ccccc1)Nc1cc(Cl)ccc1F	/	/	/	/	.	/	/
CC[C@]12c3[nH]c4cc(-c5ccco5)ccc4c3CCN1C(=O)[C@@H](CC(=O)NCCc1ccccn1)C[C@@H]2C(=O)N1CCN(C(=O)C2CC2)CC1	.	/	29.6	.	.	47.3	33.0
Cc1nn(CC(=O)NCCc2cccs2)c(=O)c2cc3ccccc3n12	.	.	.	.	.	/	/
COC(=O)C1CN(Cc2ccccc2)CCS(=O)(=O)N1Cc1cn(Cc2ccccc2Br)nn1 (stereo not given)	/	/	/	/	.	/	/
Cc1ccc(S(=O)(=O)c2n[nH]n3c2nc(=O)c2ccccc23)cc1	.	.	.	.	.	/	/
O=C(OCc1cn(Cc2ccc(F)c(F)c2)nn1)N1CCOCC1	/	/	/	/	.	/	/
COc1ccc(C(=O)NCCNc2nc3ccc(C)cc3cc2C#N)cc1OC	.	.	34.7	.	.	+	157.5
COc1ccc(-c2oc3ccc(N4CCOCC4)cc3c2/C=C/c2ccc(OC)c(OC)c2)cc1	.	.	36.2	39.9	.	+	175.7
CNC(=O)c1ccc(Nc2nc(-c3ccccc3)nc3ccccc23)cc1	.	.	.	.	.	/	/
CCCCNC(=O)COC(=O)c1cc2c(C)nn(-c3ccccc3)c2s1	.	.	29.0	.	.	+	177.8
Cc1ccc(Cc2c(C)c(C#N)c3[nH]c4ccccc4n3c2=O)cc1	.	.	48	.	.	95	65
O=c1oc2ccc3ccccc3c2cc1-c1nnc(-c2cccs2)o1	.	.	30.3	.	.	114.5	84.3
COCCNC(=O)/C(C#N)=C/c1c(N2CCN(c3ccc(OC)cc3)CC2)nc2c(C)cccn2c1=O	.	.	80	.	.	73	58
O=C1c2cccc3cccc(c23)C(=O)N1c1ccccn1	.	.	51.5	.	.	.	.
COC(=O)[C@]12C[C@H](CC(=O)NCCC(C)C)C(=O)N(Cc3cccc4ccccc34)C1=C[C@H](C1CCCC1)O[C@@H]2C	/	/	/	/	.	/	/
CC1=CC2=NC(=O)CC(C)(C(=O)N(CC(=O)NC3CCCC3)c3cc(C)cc(C)c3)N2C=C1 (stereo not given)	.	.	57	.	.	+	+
CN(C)CCCNc1ncnc2sc(-c3ccccc3)cc12	.	.	.	.	.	/	/
Cc1cc(=O)oc2ccc(OC(C)C(=O)O)cc12 (stereo not given)	.	.	.	.	.	/	/
COc1cc(C#Cc2c(-c3ccccc3OC)oc3ccccc23)cc(OC)c1	.	.	34	.	.	.	.
O=C(O)COc1c(-c2ccccc2)oc2ccccc2c1=O	.	.	.	.	.	/	/
CC1CCCN(CCCNC(=O)c2nn(C)c3c2CSc2ccccc2-3)C1 (stereo not given)	.	.	.	.	.	/	/
Cc1ccc(C)c(C2NC(=O)c3ccccc3N2)c1 (stereo not given)	.	.	63	.	.	93	72
CCc1c(-c2cccc(Cl)c2)ncn1CCc1ccccc1OC	/	/	/	/	.	/	/
COC(=O)[C@]12C[C@H](CC(=O)NCc3cccs3)C(=O)N(CCC3=CCCCC3)C1=C[C@H](C1CCCC1)O[C@@H]2C	/	/	/	/	.	/	/
COC(=O)C1=CN(c2ccc(OC)cc2)C=C(C(=O)OC)C1c1cc(OC)c(OC)cc1OC	.	.	.	.	.	/	/
CC(C)Cn1c(/C=C/c2ccccc2)nc2ccccc21	.	.	77.9	38.8	.	91.8	66.7

Compound activity: PubChem BioAssay, several laboratories
